15-hLO inh – blocks human 15-lipoxygenase activity; P16050; purified 15hLO-1, xylenol orange hydroperoxide absorbance; Potency, µM (titrated, usually from 57.1 µM), for the others: at the top dose activity change, negative = inhibition, actives largely listed as inhibitors; 1.4% of 74,000 active; AID 887; also: nearly all actives have a fitted effect of over 55% in size
Target sequence (P16050 whole entry, looked up): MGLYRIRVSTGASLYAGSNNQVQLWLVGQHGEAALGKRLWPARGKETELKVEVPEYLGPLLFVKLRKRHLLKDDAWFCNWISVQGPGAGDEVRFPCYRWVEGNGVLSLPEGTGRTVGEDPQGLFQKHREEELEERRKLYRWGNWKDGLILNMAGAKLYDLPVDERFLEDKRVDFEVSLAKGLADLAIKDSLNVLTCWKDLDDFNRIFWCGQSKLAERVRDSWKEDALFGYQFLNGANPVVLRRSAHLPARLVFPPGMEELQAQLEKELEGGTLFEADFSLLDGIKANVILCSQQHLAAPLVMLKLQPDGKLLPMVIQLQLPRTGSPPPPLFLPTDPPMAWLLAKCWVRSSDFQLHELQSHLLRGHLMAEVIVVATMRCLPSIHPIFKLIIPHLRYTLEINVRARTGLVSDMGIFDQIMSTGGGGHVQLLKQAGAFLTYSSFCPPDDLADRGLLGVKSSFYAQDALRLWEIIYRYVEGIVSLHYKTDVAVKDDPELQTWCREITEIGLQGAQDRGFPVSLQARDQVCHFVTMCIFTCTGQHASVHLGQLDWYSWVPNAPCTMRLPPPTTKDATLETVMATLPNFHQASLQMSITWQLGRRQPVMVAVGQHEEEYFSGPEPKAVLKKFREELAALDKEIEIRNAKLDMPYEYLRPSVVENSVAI
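Purified human 15hLO-1 (40 nM) in 25 mM Hepes pH 7.5, 0.01% Triton X-100, preincubated 15 min RT with compound, then 50 uM arachidonic acid for 6 min. Hydroperoxide read by ferrous/xylenol orange, 30 min; 573/405 nm absorbance ratio gave progress.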
HSD17B inhib – blocks hydroxysteroid 17-beta dehydrogenase activity; Potency, µM (top dose mostly 57.1 µM), for inactives: at the top dose activity change, negative = inhibition, actives largely listed as inhibitors; recombinant HSD17B10, NADH fluorescence kinetic; 7.6% of 75,000 active; Q99714;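 also: the protocol describes HADH2 (HSD17B10) and not the HSD17B4 of the title; nearly all actives have a fitted effect of over 70% in size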
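20 nM HADH2, pH 9.0 Tris/Tween; cpd preinc 15 min RT; start w/ 1 mM NAD+ + 90 uM b-hydroxybutyryl-CoA; kinetic fluor ex360/em450 q30s x 4 min; delta last-first.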
HADH2 inhib – blocks human hydroxyacyl-CoA dehydrogenase type II; Potency, µM (series often up to 57.1 µM), inactives show at the top dose activity change, negative = inhibition, actives largely listed as inhibitors; Q99714; recombinant HADH2, NADH fluorescence, beta-hydroxybutyryl-CoA; 3.4% of 73,000 active; AID 886; also: nearly all actives have a fitted effect of over 60% in size
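His-tagged recombinant enzyme from E. coli, 20 nM, preincubated 15 min RT with compound; reaction started with 1 mM NAD+ and 90 uM beta-hydroxybutyryl-CoA in 100 mM Tris-HCl pH 9.0. NADH fluorescence (ex 360/em 450) read over 4 min; last-minus-first difference.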
ERK AVP block – inhibitors of vasopressin-stimulated ERK signaling pathway; 0.99% of 72,000 active; HEK293-V1b, vasopressin-stimulated pERK AlphaScreen; Potency, µM (doses to about 57.5 µM), without a hit: at the top dose activity, negative = inhibition, actives largely listed as inhibitors; AID 995; also: nearly all actives have a fitted effect of over 55% in size
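V1b-HEK293 cells; cpd 30 min 37C; 25 nM vasopressin 5 min; lyse 10 min; AlphaScreen beads 5 hr RT. Normalized to DMSO basal and 25 nM vasopressin; AC50 by Hill fit.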
FLuc inh – inhibitors of firefly luciferase | P08659 | purified firefly luciferase, luminescence, 8 min | Potency, µM (highest dose often 57.1 µM), inactives show at the top dose activity change, negative = inhibition, usual class: inhibitors | 2.2% of 72,000 active; also: nearly all actives have a fitted effect of over 40% in size
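Luminescence read-out after 8 min at room temperature; enzyme reaction used luciferin plus 10 uM ATP (linear range) in imidazole buffer pH 7.2 with KCl, MgCl2, Tween 20 and BSA. Each sample was run as a titration.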
PK Bst – alters activity of Bacillus stearothermophilus pyruvate kinase. Potency, µM. 1.2% of 51,000 active. AID 361. purified pyruvate kinase, luminescence ATP production; ribose 5-phosphate activator present at AC10; in the data active = potency below about 11 µM; inconclusive = mostly about 12 µM to 25 µM;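 the screen sought inhibitors and activators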;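 also: scaled between full activation by ribose 5 phosphate and full inhibition by luteolin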
Starred values were filed as active, the others as inactive; i = inactive; ? = inconclusive; . = not tested or not shown; [ ] = another dose, or the depositor's remark. Most compounds without a hit are left out; they make up all but 11% or so of the library. Unless noted, calls follow the shape of the dose curve; as a rule, active = well fitted curve in the direction sought with a large enough effect; inconclusive = small, poorly fitted or top-dose-only effect, or another doubt; inactive = no such curve, though single readings can be large; an effect the other way counts as inactive or inconclusive. Unless noted, % is scaled to controls: 0 for no effect and ±100 for the full control effect; potency is read from the fitted curve at half-maximal effect.

SMILES | 15-hLO inh | HSD17B inhib | HADH2 inhib | ERK AVP block | FLuc inh | PK Bst
C=C1CC[C@@H]2O[C@@]2(C)CC[C@H]2[C@H]1CC2(C)C | -1%[25.6 µM] | -4% | . | -17% | . | .
Cn1c(CNc2ccc(Cl)cc2)nc2ccccc21 | 11% | 1% | 6% | ? | 13µM* | i
COc1ccc(/C=N/n2c(N)nc3ccccc32)cc1OC | 12% | -6% | 3% | -26% | 6.3µM* | 8.4*
Cc1noc(C)c1COC(=O)Cc1ccc(Cl)c(Cl)c1 | 25µM* | 0% | 0% | 34% | 2% | .
COCCCn1c(-c2ccccc2)nc2ccccc2c1=O | 12% | -4% | -7% | -29% | 3% | .
CC(C)C[C@H](N)C(=O)O | -5%[11.4 µM] | -1%[11.4 µM] | -4%[11.4 µM] | 5%[11.5 µM] | 2%[11.4 µM] | .
CCN1C(C)=C(C(=O)OC)C(c2ccccc2)N2C(=O)[C@](O)(C(=O)OC)C(c3ccccc3)C(C(=O)c3ccccc3)=C12 (some centres not stated) | 0%[11.4 µM] | 0%[11.4 µM] | 11%[11.4 µM] | -4%[11.5 µM] | . | .
c1cncc(-c2cccnc2)c1 | 4% | 10% | -5% | 10% | 4% | >57
CC1(C)Cc2c(sc3ncn4nc(CCC(=O)O)c(=O)nc4c23)CO1 | -2% | 32µM* | -8% | -8% | 2% | >57
OC[C@@H](O)CN1CCN(c2ccccc2)CC1 | 5%[25.6 µM] | 3%[25.6 µM] | 0%[25.6 µM] | 1%[25.7 µM] | 3%[25.5 µM] | .
CCN1C(=O)[C@H]2[C@H]3[C@H](O)[C@H](O)C/C(=N/NC(=O)OCc4ccccc4)[C@H]3CC[C@@H]2C1=O | 6%[11.4 µM] | -4%[11.4 µM] | 1%[11.4 µM] | -1%[11.5 µM] | -8%[11.4 µM] | .
COc1ccc(OC)c2[nH]c(=O)c(CCNC(=O)C(C)C)cc12 | 9% | -11% | ? | . | 0% | .
CCCCOc1[nH]c2nc(-c3ccco3)n(Cc3ccco3)c(=N)c2c1C#N | -8% | 25µM* | 25µM* | 9% | 2% | 11*
CCOC(=O)CCc1c(C)nc(SCCN2CCCC2)c(C#N)c1C | -12% | 10% | 4% | -11% | -1% | >57
COC(=O)Cn1c(C(=O)N2CCCC2)cc2c1C[C@H]1CN(C(=O)c3ccccc3)[C@@](Cc3ccccc3)(C(=O)OC)[C@@H]21 | . | 16% | 7% | -5% | . | .
CC(Oc1ccc2c(-c3ccccc3)cc(=O)oc2c1)C(=O)O (configuration not stated) | 1% | -15% | -1% | 8% | -2% | >57
O=C(O)c1ccc(C(=O)O)c(C(=O)O)c1.[NH-][C@@H]1CCCC[C@@H]1[NH-].[Pt] | 25%[11.4 µM] | -6%[11.4 µM] | -28%[11.4 µM] | 21%[11.5 µM] | -3%[11.4 µM] | .
O=C(Nc1cccc2ccccc12)N1CCN(c2ccc(F)cc2)CC1 | 9% | ? | ? | -10% | -2% | .
O=C(/C=C\Nc1ccc2c(c1)OCO2)c1ccccn1 | -22% | ? | -7% | 5% | 0.63µM* | .
COCCN(CCOC)c1nc(C)nc2c1nc(-c1ccccc1)n2CC1CCN(C)CC1 | 3% | 25µM* | ? | -15% | . | .
NCCOB(c1ccccc1)c1ccccc1 | 0.63µM* | -8% | 2% | ? | 2% | .
Cc1cnc(C(=O)Nc2ccc(-n3cnnn3)cc2)cn1 | 10% | -3% | -2% | -11% | 3% | >57
COc1cc(OC)c2ccc(=O)oc2c1 | 1% | 25µM* | . | -19% | . | .
COc1ccc(OCCC(=O)OCC(=O)NCc2ccco2)cc1 | 13µM* | 16µM* | 3% | -18% | -3% | >57
CCc1cc(=O)oc2cc(C)c(CN3CCCC(C)C3)c(O)c12 (configuration not stated) | . | . | . | . | -1%[25.5 µM] | >26
SMILES | 15-hLO inh | HSD17B inhib | HADH2 inhib | ERK AVP block | FLuc inh | PK Bst
CCOC(=O)N1CCC(N2C(=O)c3ccccc3C2Nc2ccc3c(c2)OCCO3)CC1 (configuration not stated) | -23% | 0% | -8% | ? | -23% | .
Cc1onc(-c2ccccc2)c1C(=O)Nc1nc(-c2ccc(F)c(F)c2)cs1 | -21% | 25µM* | 16% | 16% | -3% | >57
COC1/C=C/OC2(C)Oc3c(C)c(O)c4c(O)c(c(/C=N/N5CCN(C)CC5)c(O)c4c3C2=O)NC(=O)/C(C)=C/C=C/C(C)C(O)C(C)C(O)C(C)C(OC(C)=O)C1C (configuration not stated) | -10%[25.6 µM] | -2% | . | -28% | . | .
O=C(Nc1ccc2oc(-c3ccncc3)nc2c1)c1cccs1 | -18% | 32µM* | ? | ? | -10% | 3.6*
COCCn1c(=O)c(-c2cccc(Cl)c2)nc2cncnc21 | ? | ? | 12% | -15% | 2%[11.4 µM] | .
CCCCCCCCCCCCCCCC(=O)OC(CO)CO | -15% | -16% | 17% | -3% | . | .
Clc1ccccc1C(Nc1cnccn1)Nc1cnccn1 | -5%[11.4 µM] | 4µM* | -28%[11.4 µM] | 14%[11.5 µM] | 4%[11.4 µM] | .
CCn1c(C)c(CCC(=O)O)c(=O)n2nc(-c3ccccc3OC)cc12 | 6% | 25µM* | 25µM* | 22% | 0% | >57
O=[N+]([O-])c1ccc2ncccc2c1CCc1c([N+](=O)[O-])ccc2ncccc12 | 3%[11.4 µM] | 0%[11.4 µM] | -4%[11.4 µM] | -14%[11.5 µM] | 2%[11.4 µM] | .
O=C(O)[C@@H](Cc1c[nH]c2ccccc12)C(=O)NO | 0%[11.4 µM] | -2%[11.4 µM] | 5%[11.4 µM] | 5%[11.5 µM] | 2%[11.4 µM] | .
O=C(O)c1cn(-c2ccccc2)nc1-c1ccncc1 | 8% | 25µM* | -29% | -18% | 1% | >57
CSC1=C(C#N)C(c2cccc(Br)c2)CC(=O)N1 (configuration not stated) | -17% | -9% | -8% | 20µM* | 0% | >11
CCOC(=O)c1c(C)n(C)c2ccc(O)c(S(=O)(=O)c3ccccc3)c12 | . | . | . | . | -2%[25.5 µM] | 10*
COc1cc(C(=O)OC(C)C(=O)N2CCc3ccccc3C2)ccc1OCC(=O)N1CCOCC1 (configuration not stated) | -23% | -14% | 5% | -15% | -2% | 11*
CCc1cc2c(CN3CCN(C)CC3)cc(=O)oc2cc1O | 8% | 32µM* | 32µM* | 24% | 1% | >57
CCCCC(=O)Nc1ccc2oc(-c3cccnc3)nc2c1 | -4% | 25µM* | 12% | -9% | -12% | .
CC(C)[C@@H](CC(=O)N[C@@H]1CCNC[C@H]1C(=O)N[C@H](CC(=O)N[C@@H](CCC(=O)O)CC(=O)O)Cc1c[nH]c2ccccc12)NC(=O)C[C@H](Cc1c[nH]c2ccccc12)NC(=O)[C@@H]1CNCC[C@H]1N | . | . | -18% | . | . | .
O=C(Cn1cnc2ccccc2c1=O)c1ccc2c(c1)OCCO2 | 0% | -17% | -3% | -12% | 13µM* | .
O=C(O)[C@@H](c1ccccc1)[C@@H](C(=O)O)c1ccccc1 | -3%[11.4 µM] | 0%[11.4 µM] | 11%[11.4 µM] | 10%[11.5 µM] | 2%[11.4 µM] | .
O=C(Nc1ccc2nc(-c3ccc(Br)o3)[nH]c2c1)c1ccco1 | -5% | -15% | 0% | -26% | 10µM* | 10*

High-throughput results from PubChem BioAssay.
